# Inconclusive results are not listed. Calls of active or inactive are those of the source. How the source made its calls: active means hit-call score of the fitted dose curve at least 0.9, where 1 is the maximum; inconclusive means response in the unintended direction; inactive means score below 0.9.
# Experiment: ACEA_ER_AUC_viability: ACEA Biosciences xCELLigence Real-Time Cell Analysis on Estrogen Receptor Agonism for Viability (AID 2283782);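 further: hit means loss of impedance signal meaning reduced cell growth or viability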
# Procedure, shortened: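 Viability endpoint: reduced impedance area under the curve relative to DMSO, recorded by real-time electrode sensing over ~80 h of continuous exposure. Duplicate plates of T47D in hormone-depleted medium; eight concentrations, 1:4 dilutions, 100 uM maximum.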
Compound,AC50,outcome
CCCCC1CCC(=O)O1 (stereo unspecified),60.6 µM (active),–
COC(OC)(C(=O)c1ccccc1)c1ccccc1,64 µM (active),–
O=C(O)C1CCC(C(=O)O)CC1 (stereo unspecified),–,inactive
O=C1CCCCC1C1CCCCC1 (stereo unspecified),–,inactive
CC1CC(=O)CC(C)(C)C1 (stereo unspecified),–,inactive
Nc1cccc(N)n1,–,inactive
CC/C=C\CCOC(=O)c1ccccc1O,72.7 µM (active),–
CC(C)=CCl,–,inactive
O=C1CCCN1C1CCCCC1,–,inactive
O=C(Oc1ccccc1)c1ccccc1O,–,inactive
CC(=O)CCC1=C(C)CCCC1(C)C,81.5 µM (active),–
CC(C)C(=O)OCCc1ccccc1,–,inactive
O=C(Oc1ccccc1)c1ccccc1C(=O)Oc1ccccc1,86.1 µM (active),–
CCCCOC(=O)C(C)CC (stereo unspecified),–,inactive
CC(=O)OC1CCCCC1,40.3 µM (active),–
Cn1cccc1,–,inactive
Cc1cc(=O)[nH]c(=O)[nH]1,–,inactive
CC(C)(c1ccccc1)c1ccc(Nc2ccc(C(C)(C)c3ccccc3)cc2)cc1,–,inactive
CC1CCC(=O)C1=O (stereo unspecified),10.3 µM (active),–
O=C(O)CCCC(=O)O,–,inactive
CC1=NN(c2ccc(S(=O)(=O)O)cc2)C(=O)C1N=Nc1ccccc1 (stereo unspecified),–,inactive

Compound,AC50,outcome
c1ccc(Nc2cccc3ccccc23)cc1,81.4 µM (active),–
CCC(C)C(=O)OC (stereo unspecified),–,inactive
CCCC/C=C/C=C\C=O,88.9 µM (active),–
CCCCC(CC)COC(=O)/C=C/c1ccc(OC)cc1 (stereo unspecified),40.1 µM (active),–
CCOC(=O)/C=C\C(=O)OCC,82.6 µM (active),–
CCC(C)C(=O)OCCc1ccccc1 (stereo unspecified),–,inactive
CC(C)c1ccc(O)c(C(C)C)c1,79.4 µM (active),–
CCc1occc(=O)c1O,–,inactive
CCCCCCOc1ccc(N)cc1,86.8 µM (active),–
CC(C)CO,–,inactive
Oc1c(Cl)cc(Cl)c(Cl)c1Cl,90.9 µM (active),–
CCN(CC)c1cccc(C)c1,27.9 µM (active),–
Cc1cc(C)c(C=O)c(C)c1,–,inactive
C=Cc1cccc(C)c1,–,inactive
COC(Cc1ccccc1)OC,67 µM (active),–
C=C[Si](OCCOC)(OCCOC)OCCOC,–,inactive
Cc1c[nH]c(=O)[nH]c1=O,68.6 µM (active),–
CCC(=O)C1CC(C(C)C)CC=C1C (stereo unspecified),–,inactive
CC=C(C)C=CC=C(C)C,50 µM (active),–
CCCCNS(=O)(=O)c1ccccc1,–,inactive

# Source: PubChem BioAssay (EPA / NIEHS)
